In PubChem BioAssay (NCI) one finds growth data, which are given here for 8 compounds.

Holding throughout (experiment): NCI-60 one-dose screen, 48 h (100 = growth as untreated, 0 = no growth, -100 = all killed)
Settings in all cases: 10 µM unless noted

In test [1] the test system is SK-MEL-2 melanoma.
Test [2] concerns EKVX NSCLC.
Test [3] has as its system SN12C renal.
Test [4] relates to UO-31 renal.
Test [5] deals with TK-10 renal.
In test [6] the test system is ACHN renal.
Test [7] deals with CAKI-1 renal.
In test [8] the test system is A498 renal.
Test [9] has as its system CCRF-CEM leukemia.
Test [10] has as its system MOLT-4 leukemia.
Test [11] relates to RPMI-8226 leukemia.
The subject of test [12] is OVCAR-8 ovarian.
Test [13] relates to OVCAR-5 ovarian.
The test system of test [14] is OVCAR-4 ovarian.
In test [15] the test system is SK-OV-3 ovarian.
For test [16], the system named is IGROV1 ovarian.
The test system of test [17] is OVCAR-3 ovarian.
The subject of test [18] is HS 578T breast.
Test [19] relates to NCI/ADR-RES ovarian.

This is part of a sample that, as a whole, favours compounds with a hit. Of some 83,000 tested, about 20% had one in any assay.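 Step 1: grow cells in 96-well plates. Step 2: add test compound at a single concentration. Step 3: incubate 48 h. Step 4: record percent growth.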 Values without a mark were called inactive. Active and inactive are the calls of the source. Rule for the calls: active = growth percent below 10; inactive = the rest.

Turning to `CCc1nnc(NC(=O)c2nnn(-c3ccccc3)c2-c2ccco2)s1`, the growth in test [1] was 108%; in [2] it was 84.7%; in test [3], 96.4%; in test [4], 87.4%; in test [5], 115%; in [6], 94.5%. Moreover, the growth is 92.1% in test [7]; 42.7% in test [8]; 77.8% in [9]; 93.7% in test [10]; 91% in [11]; 103% in test [12]. For the same compound, the growth in test [13] is 101%; in test [14] it was 80.3%; in [15] it was 82.3%; in test [16] it was 103%; in test [17], 103%; in test [18], 92.5%. Moreover, in [19], the growth is 100%.
On to `Cc1ccc(-c2nc3c(c(-c4ccccc4)nn3-c3ccccc3)c(-c3ccc(O)cc3)c2C#N)cc1`, for which the growth is 78.7% in [1]; 74.5% in test [2]; 53.7% in test [3]; 39.4% in test [4]; 38.3% in test [5]; 67.6% in test [6]. For the same compound, the growth is 50.4% in test [7]; 44.2% in [8]; 39.1% in test [9]; 40.5% in [10]; 21.4% in test [11]; 69% in [12]. In addition, the growth in [13] is 104%; in [14] it was 82.2%; in test [15], 92.6%; in test [16] it was 82.6%; in [17], 64.5%; in [18] it was 24%. For the same compound, in test [19], the growth was 81.4%.
Turning to `C=C1CC[C@H](C(C)C)[C@@H]2[C@H]1[C@H]1CC(=C)[C@@H](O)CC[C@@](C)(O)[C@@H]2O1`, the growth in test [1] is 80.9%; in test [2], 98.1%; in [3], 109%; in [4], 82.6%; in test [5], 103%; in [6] it was 95.8%. For the same compound, the growth in [7] is 95.1%; in test [8], 89.3%; in [9], 94%; in test [10], 119%; in test [11], 93.3%; in test [12], 99.4%. Besides, the growth in test [13] was 79.5%; in test [14], 98.5%; in test [15] it was 109%; in test [16] it was 107%; in test [17], 101%; in test [18] it was 92.4%. For the same compound, the growth in test [19] is 85.9%.
As to `CC(=O)CC(c1ccccc1)c1c(C)[nH]c2ccccc12` (configuration not stated), the growth in [1] was 105%; in test [2], 85.9%; in test [3], 94%; in test [4], 72.6%; in [5], 117%; in test [6], 92.8%. In addition, the growth was 77.8% in test [7]; 88.1% in test [8]; 101% in test [9]; 95% in test [10]; 94.4% in test [11]; 97.4% in [12]. Also, the growth in test [13] is 94.2%; in test [14], 100%; in [15] it was 104%; in test [16], 91.5%; in test [17] it was 95.9%; in test [18], 84.6%. The growth in [19] is 93.6%.
In the case of `CNc1nc2c(s1)C(c1cccc(F)c1)CC(=O)N2` (configuration not stated), the growth in [1] is 100%; in test [2] it was 103%; in test [3], 95.2%; in test [4], 84.6%; in [5], 105%; in test [6], 88.4%. Moreover, the growth in test [7] was 87.6%; in test [8], 69%; in test [9], 104%; in test [10] it was 103%; in test [11] it was 106%; in test [12] it was 102%. For the same compound, the growth in [13] is 97.1%; in test [14], 107%; in test [15], 100%; in [16] it was 107%; in [17], 99.1%; in test [18] it was 94.3%. Also, in test [19], the growth was 103%.
For the compound `S=c1nc(-c2ccccc2)oc(=NC2CCCCC2)n1C1CCCCC1`, the growth in [1] was 37.9%; in test [2], 24.4%; in test [3], 67.9%; in test [4] it was 46.5%; in test [5], 32.8%; in test [6], 15.4%. The growth in [7] was 75.4%; in test [8], 86.8%; in test [9], -6.7% (active); in [10], 0.447% (active); in [11] it was -8.22% (active); in [12], 32.2%. Further, the growth in test [13] is 86.2%; in test [14], 33.9%; in test [15], 87.7%; in [16] it was -25.9% (active); in test [17] it was 11.8%; in test [18], 43.1%. Further, the growth in test [19] is 32.5%.
Take `CC(=O)O.CN1[CH-]N(Cc2ccc(C#N)cc2)c2ccccc21.[Ag+]`: the growth in test [1] was 89.8%; in [2], 108%; in [3] it was 111%; in test [4] it was 97.4%; in [5], 103%; in test [6] it was 106%. Moreover, the growth in [7] was 104%; in test [8] it was 99.7%; in [9] it was 24.7%; in [10], 90.1%; in [11], 88.8%; in test [12], 101%. The growth is 117% in [13]; 112% in test [14]; 120% in test [15]; 111% in test [16]; 116% in [17]; 103% in [18]. The growth in test [19] was 109%.
Consider `O=C(N/N=C/c1ccc(Cl)cc1)c1ccc(C(F)(F)F)nc1Nc1cccc(C(F)(F)F)c1`, for which the growth in [1] is 25.8%; in [2] it was 17.7%; in [3] it was 4.9% (active); in test [4], 10%; in [5], 26.6%; in [6], 13%. Also, the growth in test [7] is -5.88% (active); in test [8], 12.6%; in test [9], 33.9%; in test [10] it was 2.2% (active); in test [11], 3.59% (active); in test [12], 24%. Also, the growth was 28% in test [13]; 18.6% in test [14]; 23.8% in test [15]; 21.1% in test [16]; -45.2% (active) in test [17]; 4.32% (active) in test [18]. The growth in [19] is -36.2% (active).
